This is a sample that favours compounds with a hit; in the whole collection about 3.4% have one here.
PLK1 PBD block – qHTS for Inhibitors of PLK1-PDB (polo-like kinase 1 - polo-box domain): Primary Screen; Serine/threonine-protein kinase PLK1 (Homo sapiens), P53350; Plk1 PBD binding of FITC phosphopeptide, fluorescence polarization; Potency, µM, actives largely listed as inhibitors; 360,000 tested, 2.8% active; further: series mostly up to about 57 µM; nearly all actives have a fitted effect of over 65% in size
Mito fusion act – qHTS Assay for Small Molecule Inhibitors of Mitochondrial Division or Activators of Mitochondrial Fusion | S. cerevisiae fusion-defective mutant growth rescue, CellTiterGlo 48 h | Potency, µM (highest dose often 46.1 µM), hits mostly activators | 320,000 tested, 0.23% active; further: nearly all actives have a fitted effect of over 45% in size
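Compounds are tested for their ability to restore growth of mitochondrial fusion-defective yeast strains at non-permissive 37C in YPEG medium over 48 hours. Viability is quantified by luciferase luminescence.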
PKM2 act – qHTS Assay for Activators of Human Muscle isoform 2 Pyruvate Kinase. Potency, µM (series often up to 57.5 µM), actives largely listed as activators. AID 1631, 2009. purified PKM2, Kinase-Glo ATP luminescence, activation; response scale: 0% is enzyme alone, no compound. 260,000 tested, 0.34% active; further: nearly all actives have a fitted effect of over 55% in size
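hPK-M2, >95% pure; 0.1 mM ADP / 0.5 mM PEP final; imidazole pH7.2 buffer w/ 7 mM MgCl2, 50 mM KCl; 1 h RT; Kinase-Glo lum. Intermediate enzyme activity for dual inhibitor/activator qHTS.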
GLS inh – qHTS for Inhibitors of Glutaminase (GLS); 410,000 tested, 0.21% active; Potency, µM (doses to about 45.5 µM), hits mostly inhibitors; AID 624170, 2012; GLS enzymatic activity, qHTS titration
Target sequence (O94925 whole entry, looked up): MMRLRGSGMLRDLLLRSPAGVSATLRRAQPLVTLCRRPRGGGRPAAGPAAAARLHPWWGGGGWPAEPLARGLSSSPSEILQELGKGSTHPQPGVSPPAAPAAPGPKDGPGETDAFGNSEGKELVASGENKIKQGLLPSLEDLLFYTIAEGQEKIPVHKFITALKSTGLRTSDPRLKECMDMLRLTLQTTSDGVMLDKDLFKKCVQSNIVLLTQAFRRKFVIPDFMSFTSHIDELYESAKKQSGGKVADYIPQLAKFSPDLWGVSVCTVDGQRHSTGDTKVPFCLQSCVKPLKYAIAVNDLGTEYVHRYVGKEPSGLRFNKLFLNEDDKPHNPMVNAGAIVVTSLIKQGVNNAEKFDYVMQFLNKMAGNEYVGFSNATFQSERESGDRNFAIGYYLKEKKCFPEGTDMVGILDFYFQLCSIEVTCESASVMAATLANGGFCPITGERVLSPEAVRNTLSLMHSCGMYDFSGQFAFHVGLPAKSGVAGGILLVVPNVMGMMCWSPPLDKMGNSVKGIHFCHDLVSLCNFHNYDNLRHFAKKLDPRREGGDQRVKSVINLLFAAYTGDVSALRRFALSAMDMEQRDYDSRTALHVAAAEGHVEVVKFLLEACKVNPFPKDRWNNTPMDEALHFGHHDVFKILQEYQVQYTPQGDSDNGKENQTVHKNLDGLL
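hKGA; 45 mM KH2PO4 pH 8.2 + 0.02% Tween-20; cpd via pin tool; 1 mM Gln soln; GluOx/HRP/Amplex Red; RT 30 min; fluor. t0 & final.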
VDR inhibitor – Inhibitors of the vitamin D receptor (VDR): qHTS | Vitamin D3 receptor (Homo sapiens), P11473 | VDR-SRC2-3 peptide fluorescence polarization, 2 h | Potency, µM, actives largely listed as inhibitors | 400,000 tested, 0.93% active | AID 504847, 2011
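Fluorescence polarization assay of small-molecule disruption of VDR binding to coregulator peptide SRC2-3. Compounds and controls pin-transferred, then read after 2 h incubation at ambient room temperature.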
KAT2A inh – qHTS Assay for Inhibitors of GCN5L2; GCN5L2 HAT assay, ThioGlo1 CoA-SH fluorescence; 390,000 tested, 0.21% active; Potency, µM (titrated, usually from 58.9 µM), hits mostly inhibitors
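Fluorescence readout, Ex340nm/Em540nm: ThioGlo1 (50uM final) reacts with free CoA thiol released as 20nM GCN5L2 acetylates H3(1-25) peptide (75uM) using acetyl-CoA (70uM). Compound and enzyme sat 15 min beforehand; 20 min room-temperature reaction.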
Large screens that a line does not name were inactive. The call rests on the fitted dose curve; in most records, active means well fitted curve in the direction sought with a large enough effect; inconclusive means small, poorly fitted or top-dose-only effect, or another doubt; inactive means no such curve, though single readings can be large; an effect the other way counts as inactive or inconclusive.

O=C(Cc1ccccc1)NC1(O)C(=O)c2ccccc2C1=O	VDR inhibitor 35.5µM
CC(C)(C)c1cc(=O)n2c(C#N)c(C#N)nc2[nH]1	none
CCc1nc(N2CCN(C(=O)CCl)CC2)c2c3c(sc2n1)CC(C)CC3 (stereo unspecified)	VDR inhibitor inconclusive
COC(=O)c1ccc(C(c2c(N)n(Cc3ccccc3)c(=O)n(C)c2=O)N2CCOCC2)cc1 (stereo unspecified)	PKM2 act 12.6µM, GLS inh inconclusive
Cc1cccc(-c2nn3c(=O)cc(CN4CCN(C(=O)/C=C/c5ccccc5)CC4)nc3s2)c1	none (no result: PLK1 PBD block, Mito fusion act, PKM2 act)
